Measured values reported in the supplement of paper PMC9262897, “Low-cost anti-mycobacterial drug discovery using engineered E. coli” (Nature Communications, 2022).
Where a name gives a salt, the structure may show the parent alone. ± gives the standard deviation of the averaged measurements.

What was measured:
Experiment in all cases: growth (OD600 after 10 h); higher = more growth (less inhibition)
[1] = test system: E. coli TESEC Alr+ wild-type control; settings: compound 0.1 mM; raw OD600 reference: median of DMSO wells 0.241, cell-free background 0.041
Description: (§1)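 TESEC Mtb Alr E. coli, or the Alr+ wild-type control, in 384-well plates with Prestwick library compounds at 0.1 mM and 1% DMSO, across arabinose induction levels of 1E3 to 1E7 nM. Growth is read as OD600 after 10 h at 37 °C in triplicate biological replicates.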

E. coli TESEC Mtb Alr [2] = settings: compound 0.1 mM
Description: as §1

E. coli TESEC Mtb Asd = settings: compound 0.1 mM
Description: (§2)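 TESEC E. coli strains in which the native enzyme is deleted and replaced by arabinose-inducible Mtb Asd, DapB, CysH or TrpD, each grown in its selective medium. Strains were screened against the Prestwick library at 0.1 mM and 1% DMSO in 384-well format at low and high arabinose induction. Growth is read as OD600 after 10 h in triplicate.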

E. coli TESEC Mtb DapB = settings: compound 0.1 mM
Description: as §2

[3] = test system: E. coli TESEC Alr+ wild-type control; settings: compound 0.1 mM; raw OD600 reference: median of DMSO wells 0.49, cell-free background 0.052
Description: (§3)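 TESEC Mtb Alr E. coli (ΔaraC ΔtolC ΔentC Δalr ΔdadX, arabinose-inducible Mtb Alr) or the Alr+ wild-type control strain, grown in defined M9-fructose medium without D-alanine in 96-well plates with Prestwick library compounds at 0.1 mM and 1% DMSO. Low Alr induction is 0.1 µM arabinose and high induction is 10 mM arabinose.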

E. coli TESEC Mtb Alr [4] = settings: compound 0.1 mM; remark: listed apart in the source
Description: as §3

[5] = arabinose 1000 nM, raw OD600 reference: median of DMSO wells 0.294, cell-free background 0.041
[6] = arabinose 10000 nM, raw OD600 reference: median of DMSO wells 0.264, cell-free background 0.041
[7] = arabinose 100000 nM, raw OD600 reference: median of DMSO wells 0.201, cell-free background 0.041
[8] = arabinose 1000000 nM, raw OD600 reference: median of DMSO wells 0.193, cell-free background 0.041
[9] = arabinose 10000000 nM, raw OD600 reference: median of DMSO wells 0.146, cell-free background 0.041
[10] = arabinose induction (level): High, raw OD600 reference: median of DMSO wells 0.331, cell-free background 0.041
[11] = arabinose induction (level): Low, raw OD600 reference: median of DMSO wells 0.417, cell-free background 0.041
[12] = arabinose induction (level): High, raw OD600 reference: median of DMSO wells […], cell-free background 0.041
[13] = arabinose induction (level): Low, raw OD600 reference: median of DMSO wells 0.227, cell-free background 0.041
[14] = arabinose 100 nM, raw OD600 reference: median of DMSO wells 0.413, cell-free background 0.052
[15] = arabinose 10000000 nM, raw OD600 reference: median of DMSO wells […], cell-free background 0.052

| SMILES | growth [1] | growth (E. coli TESEC Mtb Alr [2]; [5]) | growth (E. coli TESEC Mtb Alr [2]; [6]) | growth (E. coli TESEC Mtb Alr [2]; [7]) | growth (E. coli TESEC Mtb Alr [2]; [8]) | growth (E. coli TESEC Mtb Alr [2]; [9]) | growth (E. coli TESEC Mtb Asd; [10]) | growth (E. coli TESEC Mtb Asd; [11]) | growth (E. coli TESEC Mtb DapB; [12]) | growth (E. coli TESEC Mtb DapB; [13]) | growth [3] | growth (E. coli TESEC Mtb Alr [4]; [14]) | growth (E. coli TESEC Mtb Alr [4]; [15]) |
| --- | --- | --- | --- | --- | --- | --- | --- | --- | --- | --- | --- | --- | --- |
| O=c1[nH]c(=O)n([C@H]2C[C@H](O)[C@@H](CO)O2)cc1C(F)(F)F [Trifluridine] | 0.194 ± 0.02 | 0.213 ± 0.049 | 0.0994 ± 0.0099 | 0.121 ± 0.0045 | 0.082 ± 0.0069 | 0.135 ± 0.0027 | 0.13 ± 0.0033 | 0.203 ± 0.0098 | 0.164 ± 0.006 | 0.174 ± 0.0024 | 0.476 ± 0.016 | 0.077 ± 0.0037 | 0.129 ± 0.023 |
| CCCC1O[C@@H]2C[C@H]3[C@@H]4CCC5=CC(=O)C=C[C@]5(C)[C@H]4[C@@H](O)C[C@]3(C)[C@]2(C(=O)CO)O1 (stereo partly drawn) [Budesonide] | 0.1456 ± 0.0011 | 0.187 ± 0.0064 | 0.247 ± 0.0047 | 0.166 ± 0.015 | 0.112 ± 0.0012 | 0.141 ± 0.0021 | 0.309 ± 0.023 | 0.31 ± 0.025 | 0.167 ± 0.0066 | 0.231 ± 0.0093 | 0.449 ± 0.02 | 0.4337 ± 0.004 | 0.269 ± 0.0039 |
| Cc1cccc(N(C)C(=S)Oc2ccc3ccccc3c2)c1 [Tolnaftate] | 0.255 ± 0.019 | 0.272 ± 0.02 | 0.268 ± 0.012 | 0.165 ± 0.016 | 0.11 ± 0.011 | 0.163 ± 0.0066 | 0.281 ± 0.07 | 0.246 ± 0.047 | 0.174 ± 0.012 | 0.243 ± 0.029 | 0.465 ± 0.0063 | 0.384 ± 0.015 | 0.264 ± 0.064 |
| CO[C@@]1(NC(=O)Cc2cccs2)C(=O)N2C(C(=O)O)=C(COC(N)=O)CS[C@@H]21 [Cefoxitin sodium salt] | 0.0397 ± 0.00092 | 0.0385 ± 0.0017 | 0.0398 ± 0.0004 | 0.0383 ± 0.0013 | 0.03983 ± 0.00029 | 0.0389 ± 0.00036 | 0.0597 ± 0.0059 | 0.0593 ± 0.014 | 0.0512 ± 0.0019 | 0.0492 ± 0.0059 | 0.0458 ± 0.00061 | 0.0456 ± 0.00026 | 0.052 ± 0.0013 |
| CC(CCc1ccccc1)NCC(O)c1ccc(O)c(C(N)=O)c1 (stereo not drawn) [Labetalol hydrochloride] | 0.191 ± 0.006 | 0.246 ± 0.015 | 0.24 ± 0.011 | 0.174 ± 0.011 | 0.1371 ± 0.0012 | 0.137 ± 0.0031 | 0.26 ± 0.015 | 0.407 ± 0.046 | 0.186 ± 0.0091 | 0.209 ± 0.017 | 0.467 ± 0.024 | 0.413 ± 0.0048 | 0.321 ± 0.016 |
| CCCCc1cc2ccccc2c(OCCN(C)C)n1 [Dimethisoquin hydrochloride] | 0.177 ± 0.0065 | 0.182 ± 0.0035 | 0.162 ± 0.0045 | 0.199 ± 0.0029 | 0.0689 ± 0.0025 | 0.1567 ± 0.0013 | 0.154 ± 0.0042 | 0.171 ± 0.015 | 0.167 ± 0.014 | 0.184 ± 0.012 | 0.444 ± 0.022 | 0.3984 ± 0.0029 | 0.308 ± 0.011 |
| CC(C)(C)NC[C@@H](O)COc1cccc2c1CCCC2=O [(+) -Levobunolol hydrochloride] | 0.226 ± 0.012 | 0.291 ± 0.0069 | 0.267 ± 0.007 | 0.18 ± 0.0047 | 0.182 ± 0.0049 | 0.136 ± 0.003 | 0.459 ± 0.021 | 0.467 ± 0.022 | 0.205 ± 0.021 | 0.224 ± 0.017 | 0.546 ± 0.077 | 0.412 ± 0.012 | 0.339 ± 0.013 |
| CCOC(=O)C1=C(C)NC(C)=C(C(=O)OC)C1c1cccc(Cl)c1Cl (stereo not drawn) [Felodipine] | 0.0763 ± 0.012 | 0.0729 ± 0.024 | 0.0553 ± 0.0007 | 0.0562 ± 0.0017 | 0.0517 ± 0.00035 | 0.0625 ± 0.0023 | 0.0579 ± 0.0044 | 0.0538 ± 0.002 | 0.07363 ± 0.0005 | 0.0792 ± 0.032 | 0.0917 ± 0.0035 | 0.3 ± 0.099 | 0.0862 ± 0.0057 |
| O=c1oc2ccccc2c(O)c1Cc1c(O)c2ccccc2oc1=O [Dicumarol] | 0.178 ± 0.001 | 0.159 ± 0.0018 | 0.1609 ± 0.0012 | 0.149 ± 0.0042 | 0.0997 ± 0.0013 | 0.126 ± 0.0032 | 0.289 ± 0.049 | 0.262 ± 0.049 | 0.18 ± 0.014 | 0.199 ± 0.046 | 0.191 ± 0.025 | 0.128 ± 0.022 | 0.0655 ± 0.0074 |
| CC(=O)O[C@]1(C(C)=O)CC[C@H]2[C@@H]3C=C(C)C4=CC(=O)CC[C@@H]4[C@H]3CC[C@@]21C [Nomegestrol acetate] | 0.1345 ± 0.001 | 0.127 ± 0.02 | 0.0606 ± 0.0005 | 0.124 ± 0.0062 | 0.061 ± 0.0017 | 0.0997 ± 0.0051 | 0.126 ± 0.018 | 0.104 ± 0.0027 | 0.144 ± 0.014 | 0.129 ± 0.0045 | 0.14 ± 0.0081 | 0.229 ± 0.082 | 0.0935 ± 0.015 |
| CNC(=O)c1c(I)c(C(=O)NCC(=O)Nc2c(I)c(C(=O)O)c(I)c(C(=O)NCCO)c2I)c(I)c(N(C)C(C)=O)c1I [Ioxaglic acid] | 0.239 ± 0.0087 | 0.2972 ± 0.0024 | 0.28 ± 0.0056 | 0.219 ± 0.0065 | 0.215 ± 0.015 | 0.139 ± 0.0059 | 0.343 ± 0.027 | 0.359 ± 0.048 | 0.198 ± 0.013 | 0.211 ± 0.013 | 0.606 ± 0.023 | 0.426 ± 0.0094 | 0.3518 ± 0.0018 |
| CCCCCCNC(=O)n1cc(F)c(=O)[nH]c1=O [Carmofur] | 0.1489 ± 0.00094 | 0.215 ± 0.024 | 0.176 ± 0.017 | 0.108 ± 0.0064 | 0.0803 ± 0.0054 | 0.112 ± 0.0029 | 0.235 ± 0.029 | 0.359 ± 0.026 | 0.179 ± 0.01 | 0.201 ± 0.018 | 0.508 ± 0.04 | 0.349 ± 0.056 | 0.134 ± 0.014 |
| COc1cccc2c1C(=O)c1c(O)c3c(c(O)c1C2=O)C[C@@](O)(C(=O)CO)C[C@@H]3O[C@H]1C[C@H](N)[C@H](O)[C@H](C)O1 [Doxorubicin hydrochloride] | 0.0471 ± 0.00081 | 0.0479 ± 0.0023 | 0.047 ± 0.002 | 0.0467 ± 0.00066 | 0.04497 ± 0.00012 | 0.0474 ± 0.0025 | 0.0664 ± 0.0059 | 0.0616 ± 0.0028 | 0.0535 ± 0.00072 | 0.0539 ± 0.001 | 0.05757 ± 0.00055 | 0.0599 ± 0.0035 | 0.0585 ± 0.00087 |
| CC#C[C@]1(O)CC[C@H]2[C@@H]3CCC4=CC(=O)CCC4=C3[C@@H](c3ccc(N(C)C)cc3)C[C@@]21C [Mifepristone] | 0.142 ± 0.0098 | 0.181 ± 0.013 | 0.207 ± 0.016 | 0.138 ± 0.0049 | 0.0733 ± 0.003 | 0.1374 ± 0.00076 | 0.241 ± 0.077 | 0.216 ± 0.015 | 0.199 ± 0.0078 | 0.236 ± 0.013 | 0.337 ± 0.037 | 0.411 ± 0.009 | 0.116 ± 0.012 |
| COc1ccc2c(c1)c(CC(=O)OCC(=O)O)c(C)n2C(=O)c1ccc(Cl)cc1 [Acemetacin] | 0.154 ± 0.0063 | 0.198 ± 0.012 | 0.195 ± 0.0045 | 0.139 ± 0.0049 | 0.109 ± 0.0015 | 0.131 ± 0.0045 | 0.21 ± 0.078 | 0.211 ± 0.012 | 0.152 ± 0.0045 | 0.185 ± 0.024 | 0.363 ± 0.021 | 0.362 ± 0.084 | 0.183 ± 0.012 |
| CCCc1cc(=O)[nH]c(=S)[nH]1 [Propylthiouracil] | 0.241 ± 0.0062 | 0.289 ± 0.025 | 0.263 ± 0.0094 | 0.219 ± 0.034 | 0.195 ± 0.0092 | 0.152 ± 0.0063 | 0.431 ± 0.04 | 0.45 ± 0.047 | 0.199 ± 0.0093 | 0.194 ± 0.019 | 0.55 ± 0.1 | 0.41 ± 0.015 | 0.345 ± 0.043 |
